The text below walks through data of PubChem BioAssay (NCATS).

SMILES strings stand for the structures. Records with an inconclusive call do not appear. A number with no mark means an inactive call. Calls of active or inactive are those of the source. Calls come from the whole dose curve; as a rule, active = well fitted inhibition curve with a large enough effect; inconclusive = small, poorly fitted or top-dose-only effect; inactive = flat fitted curve, though single readings scatter.

Experiment [1] can be described thus: qHTS profiling for inhibitors of Plasmodium falciparum proliferation (AID 504749).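 For activity, negative = inhibition: 0% = DMSO vehicle and full inhibition = artemisinin control.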 For all read-outs here: nearly all actives have a fitted effect of over 60% in size. Particulars: P. falciparum in erythrocytes, SYBR Green DNA, 72 h; for activity, negative = inhibition: at 28.7 µM (top of the series). A digest of the protocol: (§1)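 SYBR Green fluorescence (ex 485 nm, em 535 nm) reports parasite DNA after 72 h compound exposure of infected red cells at 0.3% parasitemia, 2.5% hematocrit; signal normalized to 0.29 uM artemisinin and vehicle wells.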

A further experiment relates to 3D7. The description is as above. The settings on record: P. falciparum in erythrocytes, SYBR Green DNA, 72 h; series mostly up to 28.7 µM. In short, it runs like this:
as §1

The test system of a further experiment is 7G8. The experiment is described as above. The settings on record: P. falciparum in erythrocytes, SYBR Green DNA, 72 h; series mostly up to 28.7 µM. A digest of the protocol:
as §1

The next experiment deals with AA1029. The description is as above. Particulars: P. falciparum in erythrocytes, SYBR Green DNA, 72 h; series mostly up to 28.7 µM. A digest of the protocol:
as §1

For another experiment, the system named is AS120. The description is as above. Particulars: P. falciparum in erythrocytes, SYBR Green DNA, 72 h; series mostly up to 28.7 µM. A digest of the protocol: as §1
In another experiment the test system is ATS189. The description is as above. Particulars: P. falciparum in erythrocytes, SYBR Green DNA, 72 h; series mostly up to 28.7 µM. A digest of the protocol:
as §1

A further experiment deals with ATS95. The experiment is described as above. The settings on record: P. falciparum in erythrocytes, SYBR Green DNA, 72 h; series mostly up to 28.7 µM. A digest of the protocol: as §1
A further experiment deals with C2A. The description is as above. The settings on record: P. falciparum in erythrocytes, SYBR Green DNA, 72 h; series mostly up to 28.7 µM. In short, it runs like this:
as §1

The test system of another experiment is CP185. Described as above. The settings on record: P. falciparum in erythrocytes, SYBR Green DNA, 72 h; series mostly up to 28.7 µM. In short, it runs like this: as §1
The test system of a further experiment is CP191. The description is as above. The settings on record: P. falciparum in erythrocytes, SYBR Green DNA, 72 h; series mostly up to 28.7 µM. In short, it runs like this:
as §1

In the next experiment the test system is CP194. The experiment is described as above. Particulars: P. falciparum in erythrocytes, SYBR Green DNA, 72 h; series mostly up to 28.7 µM. A digest of the protocol: as §1
Another experiment concerns CP192. The experiment is described as above. The settings on record: P. falciparum in erythrocytes, SYBR Green DNA, 72 h; series mostly up to 28.7 µM. A digest of the protocol:
as §1

A further experiment has as its system CP201. The description is as above. The settings on record: P. falciparum in erythrocytes, SYBR Green DNA, 72 h; series mostly up to 28.7 µM. A digest of the protocol:
as §1

The test system of another experiment is CP211. The description is as above. Particulars: P. falciparum in erythrocytes, SYBR Green DNA, 72 h; series mostly up to 28.7 µM. A digest of the protocol:
as §1

The test system of a further experiment is CP203. Described as above. The settings on record: P. falciparum in erythrocytes, SYBR Green DNA, 72 h; series mostly up to 28.7 µM. A digest of the protocol:
as §1
Potency is the fitted concentration of half-maximal effect.

As for `CC[C@@]1(O)C(=O)OCc2c1cc1n(c2=O)Cc2cc3c([N+](=O)[O-])cccc3nc2-1`, the Potency in [1] (parasite line A) is 4.47 µM (active); in the experiment on 3D7, 5.01 µM (active); with 7G8 it was 5.01 µM (active); in the experiment with AA1029 it was 7.08 µM (active); with AS120 it was 5.01 µM (active); in the experiment on ATS189, 7.94 µM (active). Further, the Potency in the experiment on ATS95 was 5.01 µM (active); with C2A, 7.94 µM (active); in the experiment with CP185, 8.91 µM (active); in the experiment with CP191 it was 11.2 µM (active); with CP194 it was 12 µM (active).
For `O=C(O)c1cc(=O)c2c3nc4ccccc4oc-3cc(=O)c2[nH]1`, the figures for the activity, negative = inhibition in [1] (parasite line A) and in experiment [1] (parasite line B) were -19% and -11.6%, respectively. The Potency with 3D7 is 14.1 µM (active); with 7G8, 1.26 µM (active). The Potency entry with AA1029, in the experiment on ATS189, in the experiment on ATS95, in the experiment with C2A, with CP185 and with CP191 was “inactive” in each case. Besides, the Potency entry in the experiment with CP192, in the experiment with CP194, in the experiment with CP201 and in the experiment with CP211 was “inactive” in each case.
In the case of `C[C@H]1C[C@H]2[C@@H]3CCC4=CC(=O)C=C[C@]4(C)[C@@]3(F)[C@@H](O)C[C@]2(C)[C@@]1(O)C(=O)CO`, the activity, negative = inhibition is 15.5% in [1] (parasite line A) and 5.52% in experiment [1] (parasite line B). For the same compound, the Potency entry in the experiment on 3D7, in the experiment on AA1029, in the experiment on AS120, with ATS189, in the experiment with ATS95 and in the experiment with C2A was “inactive” each time. Further, the Potency result with CP185, in the experiment on CP191, in the experiment with CP192, in the experiment on CP194, in the experiment with CP201 and in the experiment on CP211 was “inactive” throughout.
On to `CCOc1ccc(N=Nc2ccc(N)cc2N)cc1`, for which the activity, negative = inhibition in experiment [1] (parasite line B) was 14.7%. Moreover, the Potency result in the experiment with 3D7, in the experiment with AA1029, with AS120, in the experiment on ATS95, with C2A and with CP185 was “inactive” each time. The Potency entry with CP191, in the experiment on CP192, in the experiment with CP194, in the experiment on CP201, in the experiment with CP203 and in the experiment on CP211 was “inactive” each time.
Consider `CC1(C)C(C=C(Cl)Cl)C1C(=O)OCc1cccc(Oc2ccccc2)c1` (configuration not stated), for which the activity, negative = inhibition is -2.63% in experiment [1] (parasite line A) and -6.77% in experiment [1] (parasite line B). The Potency entry in the experiment with 3D7, in the experiment with AA1029, with AS120, in the experiment on ATS189, in the experiment on ATS95 and with C2A was “inactive” in each case. Also, the Potency result in the experiment with CP185, in the experiment on CP191, in the experiment on CP192, in the experiment with CP194, in the experiment with CP201 and with CP211 was “inactive” in each case.
For the compound `CC(C)=O`, the activity, negative = inhibition in [1] (parasite line A) is -12.1%. Moreover, the Potency result with 3D7, with 7G8, in the experiment with AA1029, with AS120, with ATS189 and in the experiment with C2A was “inactive” in each case. In addition, the Potency entry in the experiment with CP185, with CP191, in the experiment on CP192, in the experiment on CP194, in the experiment on CP201 and with CP211 was “inactive” each time.
For `CCCCC(=O)O[C@]1(C(=O)CO)[C@H](C)C[C@H]2[C@@H]3CCC4=CC(=O)C=C[C@]4(C)[C@@]3(F)[C@@H](O)C[C@@]21C`, the Potency with 7G8 is 8.91 µM (active). Further, the Potency entry in the experiment with AA1029, in the experiment on ATS189, in the experiment with ATS95, in the experiment with C2A, in the experiment with CP185 and in the experiment with CP191 was “inactive” each time. In addition, the Potency result in the experiment with CP192, in the experiment with CP194, in the experiment on CP201 and in the experiment with CP211 was “inactive” each time.
For the compound `CCOc1ccc2c(c1)C(C)=CC(C)(C)N2`, the values for the activity, negative = inhibition in experiment [1] (parasite line A) and in experiment [1] (parasite line B) were -19.3% and -4.99%, respectively. The Potency result in the experiment on 7G8, with AA1029, with AS120, with ATS189, with ATS95 and with C2A was “inactive” throughout. Moreover, the Potency entry with CP185, in the experiment with CP191, with CP192, with CP194, in the experiment on CP201 and in the experiment on CP211 was “inactive” each time.
Take `COCC(=O)Nc1cc(Sc2ccccc2)ccc1N=C(NC(=O)OC)NC(=O)OC`: the activity, negative = inhibition is 17.1% in experiment [1] (parasite line A) and 26.6% in [1] (parasite line B). Also, the Potency result in the experiment with 3D7, in the experiment with AA1029, in the experiment with AS120, with ATS189, in the experiment with ATS95 and in the experiment with C2A was “inactive” throughout. The Potency entry in the experiment on CP185, with CP191, in the experiment on CP192, in the experiment with CP194, in the experiment with CP201 and with CP211 was “inactive” throughout.
With `O=CCCCC=O`, the activity, negative = inhibition is -0.127% in experiment [1] (parasite line A) and 0.568% in experiment [1] (parasite line B). Besides, the Potency result with 3D7, with AA1029, in the experiment with AS120, in the experiment with ATS95, with C2A and in the experiment with CP185 was “inactive” throughout. Besides, the Potency entry with CP191, in the experiment with CP192, in the experiment on CP194, with CP201 and in the experiment with CP211 was “inactive” each time. For the same compound, the Potency in the experiment on 7G8 is 10 µM (active).
